Screening results from PubChem BioAssay.
Giardia FBPA inh: inhibitors of Giardia lamblia fructose-1,6-bisphosphate aldolase; A8B2U2; Potency, µM (titrated, usually from 59.6 µM), actives largely listed as inhibitors; AID 2451; purified Giardia FBPA; 290,000 tested, 0.71% active; also: nearly all actives have a fitted effect of over 55% in size
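Giardia FBPA (40 nM reagent) was preincubated 10 min at RT with compound (up to 57.5 uM final), then substrate plus GAPDH/TPI/NAD/arsenate coupling system with diaphorase/resazurin was added; resorufin fluorescence (525/598 nm) was read after 20 min.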
Shiga inhibitor: inhibitors of Shiga toxin in Vero cells | Vero cells, Shiga toxin protein synthesis inhibition reporter | inhibition, % at 38.7 µM | 290,000 tested, 9.2% active; in the data active = inhibition mostly above about 28%, no sharp cut-off; inactive = mostly below about 43%
Cycloheximide cs: counter-screen hit for Shiga toxin inhibitors, cycloheximide. max response, %. 300,000 tested, 12% active. cell reporter, cycloheximide protein synthesis inhibition counterscreen; in the data active = max response mostly above about 13%, no sharp cut-off; inactive = mostly below about 14%; also: read at 38.3 µM for the half of the compounds with a filed dose
Tb PYK inh: blocks Trypanosoma brucei pyruvate kinase | Q57TT1 | TbPYK enzyme, Kinase-Glo Plus ATP luminescence, 45 min | Potency, µM (series often up to 76.8 µM), usual class: inhibitors | 410,000 tested, 0.12% active | AID 624173; also: nearly all actives have a fitted effect of over 50% in size
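Assay buffer: 50 mM TEA pH 7.2, 100 mM KCl, 10 mM MgCl2, 0.05% BSA, 0.01% Tween-20. Pyruvate kinase from T. brucei plus substrate met compound, then ADP (130 uM final). Luminescence was read post 45 min RT.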
LmPK inh: inhibitors of Leishmania mexicana pyruvate kinase. Potency, µM (top dose mostly 57.5 µM), actives largely listed as inhibitors. 290,000 tested, 0.37% active. purified LmPK, Kinase-Glo ATP luminescence, 1 h. Q27686
Target sequence (Q27686 whole entry, looked up): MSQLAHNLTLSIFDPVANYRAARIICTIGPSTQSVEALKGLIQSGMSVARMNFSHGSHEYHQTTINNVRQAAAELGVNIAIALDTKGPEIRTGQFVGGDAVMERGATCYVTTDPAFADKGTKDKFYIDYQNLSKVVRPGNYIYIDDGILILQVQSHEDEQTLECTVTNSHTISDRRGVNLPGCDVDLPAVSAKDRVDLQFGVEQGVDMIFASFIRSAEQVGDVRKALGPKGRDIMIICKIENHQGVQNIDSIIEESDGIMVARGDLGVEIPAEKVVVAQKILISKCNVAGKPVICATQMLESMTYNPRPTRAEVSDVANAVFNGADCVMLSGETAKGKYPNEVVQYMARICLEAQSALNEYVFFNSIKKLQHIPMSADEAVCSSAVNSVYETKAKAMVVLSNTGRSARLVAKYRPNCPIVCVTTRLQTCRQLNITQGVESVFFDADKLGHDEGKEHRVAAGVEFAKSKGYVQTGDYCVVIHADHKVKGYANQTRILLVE
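ATP generated from ADP (0.1 mM) and PEP (0.5 mM) by 0.1 nM LmPK over 1 h at room temperature (pH 7.2 imidazole buffer) was detected by coupled luciferase luminescence. Values were normalized to uninhibited and no-enzyme wells.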
Sm TGR inh: inhibitors of Schistosoma mansoni thioredoxin glutathione reductase. Q962Y6. purified TGR, DTNB reduction, TNB absorbance 405 nm. Potency, µM (highest dose often 114 µM), actives largely listed as inhibitors. 360,000 tested, 3% active. AID 485364; also: nearly all actives have a fitted effect of over 60% in size
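Kinetic colorimetric format: TGR-catalysed, NADPH-driven DTNB reduction monitored via TNB absorbance. Enzyme dispensed at 20 nM; compound exposure 15 min at room temperature before reaction start.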
Hits are given with their value; . = inactive; ? = inconclusive; / = not tested or not shown; + = active, no number; [ ] = remark or other dose. The full list was thinned out, with hits kept by preference. Unless noted, calls follow the shape of the dose curve; as a rule, active = well fitted curve in the direction sought with a large enough effect; inconclusive = small, poorly fitted or top-dose-only effect, or another doubt; inactive = no such curve, though single readings can be large; an effect the other way counts as inactive or inconclusive.

SMILES	Giardia FBPA inh	Shiga inhibitor	Cycloheximide cs	Tb PYK inh	LmPK inh	Sm TGR inh
O=C(Cn1ccc([N+](=O)[O-])n1)Nc1nccs1	.	.	.	.	.	.
Fc1ccccc1CSc1ccc(-c2ccco2)nn1	.	120	50	.	.	32µM
Cc1ccc(C(=O)N/C(=C/c2ccco2)C(=O)NCC2CCCO2)cc1 (stereo not drawn)	.	.	.	.	.	.
COc1ccccc1N1CCN(C(=O)c2ccc3c(c2)NC(=O)C(CSCc2ccccc2C)N3)CC1 (stereo not drawn)	.	.	.	/	.	?
Cc1ccc(C)n1-n1c(C)nc2sc(-c3ccccc3)cc2c1=O	.	73.1	44.9	.	.	.
COC(=O)c1cn(CC(=O)NCc2ccco2)c2ccccc12	.	50	15	.	.	.
Cc1cc(C)cc(NC(=O)Nc2ccc(NC(=O)c3ccccc3O)cc2)c1	.	.	.	.	.	.
CCOc1ccc(/C=C\C(C)=N\O)cc1	.	97	38	.	?	.
COCCCOc1cc(C[C@@H](C[C@H](N)[C@@H](O)C[C@H](C(=O)NCC(C)(C)C(N)=O)C(C)C)C(C)C)ccc1OC	/	/	/	.	/	/
Cc1cc(C)cc(NC(=O)[C@H](Cc2c[nH]c3ccccc23)NC(=O)[C@@H]2Cc3ccccc3CN2)c1	?	.	.	.	.	.
C[C@@H](CNC1CCCCC1)OC(=O)c1ccccc1	.	/	/	.	/	/
Cc1ccc(/C=N/NC(=O)c2nn(C)cc2Cl)cc1	.	46.5	34.0	.	?	.
CNC(C)C#Cc1ccc2sc3cccc(OC)c3c(=O)c2c1 (stereo not drawn)	.	19.5	12.1	.	.	?
COC(=O)c1cc(-c2ccc(C)o2)nc2ccccc12	.	.	.	22µM	.	?
Cc1ccc(Cl)cc1Nc1nc2ccccc2c2nncn12	/	/	/	.	/	.
O=C(Nc1nc(-c2ccc(Cl)s2)cs1)c1ccco1	.	81	56	.	.	40µM
c1ccc2c(c1)-c1nc3ccccc3cc1C2N1CCCCC1 (stereo not drawn)	/	/	/	.	/	/
Cc1ccc(NC(=O)C2OCCc3ccccc32)cc1 (stereo not drawn)	.	79	40	.	.	.
CCN(CC)c1ccc(C(=O)n2cnc3ccccc32)cc1	.	.	25	.	.	.
C[C@@H]1/C=C\CC(=O)OC[C@H](C)C(=O)N[C@@H](Cc2ccccc2)C(=O)OC1	.[12.9 µM]	/	/	/	/	/
CC(C)c1ccc(N=Cc2c(O)n(C3CC3)c(=S)[nH]c2=O)cc1	.	52.0	10.4	.	.	.
Nc1ncnc2c1cnn2C1CCCCC1	.	.	.	.	.	.
Fc1ccccc1-n1ncc2c1ncn1nc(Cc3ccccc3)nc21	/	/	/	.	/	.
Cc1cc(/C=C2\SC(=S)N(C)C2=O)c(C)n1-c1ccc(O)cc1	.	69.6	51.6	.	.	?
C=CCN(c1ccc(C(=O)Nc2ccc3c(c2)n(C)c(=O)n3C)cc1)S(C)(=O)=O	.	/	.	.	.	.
SMILES	Giardia FBPA inh	Shiga inhibitor	Cycloheximide cs	Tb PYK inh	LmPK inh	Sm TGR inh
CC(C)C(=O)Nc1ccc(NC(=O)c2cc3ccccc3o2)cc1	.	62	19	.	.	.
CCOc1ccccc1NC(=O)c1cc2c(=O)[nH]c3ccccc3c2s1	/	/	/	.	/	.
Cc1ccc(OCC(=O)Nc2sc3c(c2C#N)CCC3)cc1	.	122	53	.	.	.
O=C1NC(=S)/C(=C\c2ccc(-c3ccccc3Cl)o2)S1	.	31.3	.	.	.	?
Cc1cccc(C(=O)NCC(=O)NCCCSc2ccccc2)c1	/	/	/	.	/	.
NC(=O)Cc1nc(-c2ccc(F)cc2)cs1	.	.	.	.	.	.
CCC(=O)N1CCc2cc(S(=O)(=O)CCC(=O)Nc3cc(Cl)ccc3OC)ccc21	/	/	/	.	/	.
O=C(CN1CCN(S(=O)(=O)c2ccc(Cl)cc2)CC1)NC1CC1	/	.	.	.	.	.
CC1=NN(c2ccc([N+](=O)[O-])cc2)C(=O)C1[N+](=O)[O-] (stereo not drawn)	.	/	/	/	/	/
O=C(Nc1cccc(Cl)c1)c1ccccc1NC(=O)C1CCCCC1C(=O)O (stereo not drawn)	.	.	20.8	.	.	.
O=C(NCc1ccco1)C1CC(c2ccc(Cl)c(Cl)c2)=NO1 (stereo not drawn)	.	.	.	.	.	.
NNC(=O)c1ccc(Cn2cc(Br)c(N)n2)cc1	.	.	11.8	.	.	.
COCCn1c(=N)c(S(=O)(=O)c2ccc(F)cc2)cc2c(=O)n3ccccc3nc21	.	.	.	.	.	.
Oc1ccc(/C=N/Nc2ncc(Br)cn2)c(O)c1	.	115	76	.	.	.
O=C(N/N=C/c1ccc(F)cc1)c1cc(-c2ccco2)nc2ccccc12	.	.	.	.	.	11µM
CC1Cc2cc(S(=O)(=O)CCC(=O)Nc3ccc(F)cc3Cl)ccc2N1C(=O)C1CC1 (stereo not drawn)	/	/	/	.	/	.
Cc1nc(-c2ccc(-n3nncc3-c3ccco3)cc2)cs1	.	.	.	.	.	50µM
Cc1ccc(OCCCCn2ccnc2)c(Cl)c1	.	40	27	.	.	.
Cc1ccccc1N1C(=O)CC(Nc2ccc3c(c2)OCO3)C1=O (stereo not drawn)	.	.	.	.	.	?
CCN(c1cccc(C)c1)C(C(=O)Nc1ccc(OC)cc1)c1cc2c(cc1[N+](=O)[O-])OCO2 (stereo not drawn)	.	.	11	.	.	.
COc1nc(-c2ccccc2)ccc1-c1noc(C)n1	.	72	62	.	.	.
S=C(NCCc1ccccc1)N1CCc2ccccc2C1	.	116	67	.	.	.
CCNC(=S)Nn1cnc2ccccc21	.	.	.	.	.	.
Cc1ccc2cc3c(nc2c1)OCC3	.	47.4	32.0	.	.	.
CCCCn1c(=O)[nH]c(=O)c2c1nc(CN1C(=O)c3ccccc3S1(=O)=O)n2CCC	.	.	.	.	.	.
SMILES	Giardia FBPA inh	Shiga inhibitor	Cycloheximide cs	Tb PYK inh	LmPK inh	Sm TGR inh
O=C(NCc1ccccn1)Nc1cc(Cl)ccc1Cl	/	90	.	.	.	.
Cc1cc(C)n2cc(CSCc3ccco3)nc2n1	.	.	.	.	.	40µM
CC(=O)N1CCN(C(=O)CCNC(=O)c2ccc(Br)cc2)CC1	/	/	/	.	/	/
O=C(NNc1nc2ccccc2s1)c1ccccc1F	.	59.3	28.5	.	.	.
O=S(=O)(c1ccc(-c2cc(C(F)(F)F)on2)s1)N1CCN(c2cccc(Cl)c2)CC1	/	/	/	.	/	.
Cc1cccc(Nc2ncnc(N)n2)c1	.	.	.	.	.	.
CCOC(=O)C1=NN(C(=O)c2cccc(Br)c2)C(O)(C(C)(C)C)C1 (stereo not drawn)	.	74	20	/	.	.
COc1cc(C(=O)Nc2ccc(S(=O)(=O)N3CCOCC3)cc2)c([N+](=O)[O-])cc1OC	.	.	.	.	.	.
CC(C)CCNC(=O)N1CCN(S(=O)(=O)c2ccc3c(ccn3C)c2)CC1	/	/	/	.	/	.
